This note sets out measurements from PubChem BioAssay (NCI).

Each structure is given as a SMILES string. About 83,000 compounds went through this panel and 20% of them were active in at least one assay; those are over-represented in the sample as a whole.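 A percent growth of 40 corresponds to 60% growth inhibition; 0 means no net growth; -100 means all cells died. Active threshold: below 10.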 Values without a mark were called inactive. Calls of active or inactive are those of the source.

For the first test, the system named is LOX IMVI melanoma. The test can be described thus: NCI-60 one-dose screen, 48 h (100 = growth as untreated, 0 = no growth, -100 = all killed). The note with it: 10 µM.
Take `N=C(N)c1nn(C2OC(CO)C(O)C2O)c2nc[nH]c(=O)c12` (stereo not drawn): the growth is -27.8% (active).
On the same count and under the same terms, as for `CC(C)C(=O)OCCOc1ccc(C(C)(C)C)cc1`, the figure is 95.8%; as for `OCCNc1ccccc1`, 94.3%; as for `C/C(=N\Nc1ccc([N+](=O)[O-])cc1[N+](=O)[O-])c1ccc(Br)cc1`, 95.8%.
Consider `O=C(Oc1ccccc1Cl)c1ccc(Cl)cc1Cl`, for which the growth is 104%.
Same read-out and setting: as for `C=C(C)COc1ccc(C(C)(C)C)cc1`, the figure is 101%; as for `Nc1ccn(C2CC(N)C(CO)O2)c(=O)n1` (stereo not drawn), 75.4%; as for `CN(CCCN(C)CCC1CCCCC1)CCC1CCCCC1`, -4.45% (active).
For the compound `O=S(Cc1ccccc1)/C(=C/NC(=S)Nc1cc(Cl)ccc1Cl)c1ccccc1` (stereo not drawn), the growth is 94.3%.
Take `Cc1c(Cl)cccc1N=C=S`: the growth was 103%.
The same measure, in the same setting: as for `CCCC1OC(c2ccco2)OCC1CC` (stereo not drawn), the figure is 95.1%; as for `CN1CCCN(C(c2ccccc2)c2ccc(Br)cc2)CC1` (stereo not drawn), 69.7%.
For the compound `OCCOc1ccc(-c2cc(-c3ccccn3)nc(-c3ccccn3)c2)cc1`, the growth is -29.6% (active).
Regarding `O=C(Nc1cccc(Cl)c1)c1ccc(Cl)cc1Cl`, the growth was 98.5%.
As to `CC(=O)Oc1c(Cl)cccc1-c1ccccc1`, the growth is 103%.
Same read-out and setting: as for `C/C=C/C1OCC(CC)C(CCC)O1` (stereo not drawn), the figure is 113%; as for `COc1cccc(C(=O)O)c1OC`, 99%.
The same measure, in the same setting: as for `CC(C)C1CCC(C)C(O)C1` (stereo not drawn), the figure is 99.6%; as for `COc1cc(CC#N)c([N+](=O)[O-])cc1OC`, 102%; as for `CCCNS(=O)(=O)c1ccc(Cl)cc1`, 101%.
Still for that read-out and setting: as for `CCOC(=O)/C(C)=C\c1ccc(OC)c(OC)c1`, the figure is 98%; as for `O=C(NCc1ccccc1)c1cccc([N+](=O)[O-])c1`, 105%.
Regarding `OCCc1ccc(Cl)cc1`, the growth is 100%.
On the same count and under the same terms, as for `C/C(=N\O)c1ccccn1`, the figure is 99.1%; as for `CC1(C)OC(=O)CC1=O`, 96.9%; as for `O=C1C=Cc2ccccc2/C1=C/c1[nH]c(=O)[nH]c1O`, 48.8%.
On to `Nc1ncnc2c1ncn2C1OC(CO)C2OC21` (stereo not drawn), for which the growth was 99.2%.
The same measure, in the same setting: as for `C=CCS(C)(=O)=O`, the figure is 103%; as for `Cc1ccc(C2CCCCC2)cc1Br`, 103%; as for `Cc1ccc2[nH]c3ccccc3c2c1`, 97%.
Same read-out and setting: as for `Cc1ccc(/C=N/NC(N)=S)s1`, the figure is 101%; as for `O=S(=O)(O)c1cccnc1`, 108%.
Same read-out and setting: as for `O=C(O)c1ccccc1Cc1ccc2c(c1)CCCC2`, the figure is 109%; as for `Nc1cc(F)ccc1[N+](=O)[O-]`, 100%; as for `CCOc1ccc(C(=O)O)cc1`, 98.7%.
Take `CCCCOC(=O)c1ccccc1O`: the growth was 100%.

For a further test, the system named is SK-MEL-28 melanoma. Described as above. The note with it: 10 µM unless noted.
Consider `O=C(O)CSCC(=O)Nc1cc(C(F)(F)F)ccc1Cl`, for which the growth was 114%.
On the same count and under the same terms, as for `N=C(N)c1nn(C2OC(CO)C(O)C2O)c2nc[nH]c(=O)c12` (stereo not drawn), the figure is -53.9% (active).
Still for that read-out and setting: as for `CC(C)C(=O)OCCOc1ccc(C(C)(C)C)cc1`, the figure is 110%; as for `OCCNc1ccccc1`, 107%.
As for `C/C(=N\Nc1ccc([N+](=O)[O-])cc1[N+](=O)[O-])c1ccc(Br)cc1`, the growth is 107%.
Still for that read-out and setting: as for `O=C(Oc1ccccc1Cl)c1ccc(Cl)cc1Cl`, the figure is 109%; as for `C=C(C)COc1ccc(C(C)(C)C)cc1`, 108%; as for `CCC(C)c1c(N)n(S(=O)(=O)c2ccc(C)cc2)oc1=O` (stereo not drawn), 119%.
As for `Nc1ccn(C2CC(N)C(CO)O2)c(=O)n1` (stereo not drawn), the growth was 118%.
Regarding `CN(CCCN(C)CCC1CCCCC1)CCC1CCCCC1`, the growth is -84.9% (active).
The same measure, in the same setting: as for `O=S(Cc1ccccc1)/C(=C/NC(=S)Nc1cc(Cl)ccc1Cl)c1ccccc1` (stereo not drawn), the figure is 109%.
In the case of `Cc1c(Cl)cccc1N=C=S`, the growth was 132%.
On to `CCCC1OC(c2ccco2)OCC1CC` (stereo not drawn), for which the growth was 113%.
Same read-out and setting: as for `CN1CCCN(C(c2ccccc2)c2ccc(Br)cc2)CC1` (stereo not drawn), the figure is 64.9%.
Still for that read-out and setting: as for `O=C(Nc1cccc(Cl)c1)c1ccc(Cl)cc1Cl`, the figure is 101%; as for `CC(=O)Oc1c(Cl)cccc1-c1ccccc1`, 112%.
On the same count and under the same terms, as for `C/C=C/C1OCC(CC)C(CCC)O1` (stereo not drawn), the figure is 112%.
Turning to `COc1cccc(C(=O)O)c1OC`, the growth is 102%.
For `CC(C)C1CCC(C)C(O)C1` (stereo not drawn), the growth is 110%.
Same read-out and setting: as for `COc1cc(CC#N)c([N+](=O)[O-])cc1OC`, the figure is 107%; as for `CCCNS(=O)(=O)c1ccc(Cl)cc1`, 108%.
Still for that read-out and setting: as for `CCOC(=O)/C(C)=C\c1ccc(OC)c(OC)c1`, the figure is 108%.
On the same count and under the same terms, as for `O=C(NCc1ccccc1)c1cccc([N+](=O)[O-])c1`, the figure is 114%; as for `OCCc1ccc(Cl)cc1`, 108%; as for `C/C(=N\O)c1ccccn1`, 110%.
Take `CC1(C)OC(=O)CC1=O`: the growth was 109%.
As for `O=C1C=Cc2ccccc2/C1=C/c1[nH]c(=O)[nH]c1O`, the growth was 30.6%.
Consider `Nc1ncnc2c1ncn2C1OC(CO)C2OC21` (stereo not drawn), for which the growth is 111%.
Take `C=CCS(C)(=O)=O`: the growth is 106%.
On the same count and under the same terms, as for `Cc1ccc(C2CCCCC2)cc1Br`, the figure is 101%; as for `Cc1ccc2[nH]c3ccccc3c2c1`, 111%; as for `Cc1ccc(/C=N/NC(N)=S)s1`, 113%.
Same read-out and setting: as for `O=S(=O)(O)c1cccnc1`, the figure is 114%; as for `O=C(O)c1ccccc1Cc1ccc2c(c1)CCCC2`, 108%; as for `Nc1cc(F)ccc1[N+](=O)[O-]`, 104%.
Same read-out and setting: as for `CCOc1ccc(C(=O)O)cc1`, the figure is 105%; as for `CCCCOC(=O)c1ccccc1O`, 113%.
